Tgondii IFNg – T. gondii growth inhibition under IFN-gamma. AID 1259416. Toxoplasma gondii growth in IFN-gamma-treated host cells; active compounds read low. hit rate 3.8% among 69,000. activity change, negative = inhibition, % (concentration not given with the values); in the data active = activity change below about -70%, passing the limit was not always enough;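 note: host cells are HeLa cells infected with Toxoplasma gondii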
* marks the source's active call; other numbers are inactive results. Many of the other results were omitted from the sample, so hits are more common in it than they were.

SMILES | Tgondii IFNg
Cc1cccc(-c2nnc(-c3nc(NCCc4c(C)noc4C)c4ccccc4n3)o2)c1 | -16.8
CCCNC(=O)N1CCc2nc(-c3ccc(C)cc3)sc2C1 | 6.0
COCCN1C(=O)CCc2cc(NS(=O)(=O)c3ccc(C)cc3)ccc21 | 39.4
O=C(NCCc1ccccc1)c1ccccc1Cl | 248.1
Cc1ccc(C)c(NC(=O)c2ccc(Nc3nnc(C)c4ccccc34)cc2)c1 | -88.1*
CS(=O)(=O)NC[C@@]12COC[C@@H]1CN(CC1CCC1)C2 | -8.8
Cc1nc2ccccc2n1CC(=O)N[C@@H](C)Cn1nnc2ccccc21 | -3.5
O=C(Nc1ccc2c(c1)CN(Cc1ccccc1)C2)c1cnc(N2CCOCC2)nc1 | -95.5*
CCCNC(=O)c1ccc(N2CCC(c3nn(C)c(=O)n3CC)CC2)nc1 | -4.6
CNC(=O)[C@@H]1C[C@@H](N)CN1Cc1c(C)nn(C)c1Oc1ccc(Cl)cc1 | -4.9
CC(=O)N1CCOCC12CCN(Cc1csc(C)n1)CC2 | 2.2
COC(=O)c1sc(SC)c(S(=O)(=O)c2ccc(Cl)cc2)c1C | -6.1
CC(=O)c1cccc(NC(=S)Nc2ccc(F)cc2)c1 | 26.9
COc1cc(CNc2ccc3[nH]c(=O)[nH]c3c2)ccc1OCc1ccccc1 | 162.5
S=C(N/N=C1\CCCc2c1[nH]c1ccc(Br)cc21)Nc1ccccc1 | -81.5*
CS(=O)(=O)N1CC[C@H](Oc2cccnc2)[C@@H](Cc2ccccc2)C1 | -4.5
Cc1nc(C)c(C(=O)Nc2ccc3c(c2)CN(Cc2ccccc2)C3)o1 | 0.4
O=C(NCCc1nc(-c2ccccc2)cs1)[C@@H]1C[C@@H]2C=C[C@H]1C2 | 42.8
O=C(O)CCc1nc2sc3c(c2c(=O)[nH]1)CCCC3 | -11.8
Fc1cccc(Cl)c1-c1nccn1CCc1ncc[nH]1 | 2.0
C[C@@H]1CN([C@@H](C)CO)S(=O)(=O)c2ccc(-c3cccc(C#N)c3)cc2O[C@H]1CN(C)C(=O)c1ccccc1 | -99.1*
O=S(=O)(c1ccc(Br)s1)N1CCC2(CC1)Nc1cc(F)ccc1-n1cccc12 | 16.5
CC(C)(C)SCCSCCS(=O)(=O)CCSCCSC(C)(C)C | 28.3
CC(C)(N)C(=O)N1CCCC(c2cc(Nc3cccc(F)c3)nc(-c3cccnc3)n2)C1 (configuration not stated) | -82.1*
O=C(O)CSc1nc2ccccc2n1Cc1ccccc1 | 13.1
SMILES | Tgondii IFNg
CCS(=O)(=O)N1CCC2(CC1)OC(=O)C(C)=C2C(=O)N1CCN(c2ccccc2)CC1 | 21.5
CCn1c(N2CCN(C(=S)NCc3ccco3)CC2)nc2ccccc21 | 0.9
CCCn1cc(C(=O)N(Cc2ccncc2)C(C)CC)c(C)n1 (configuration not stated) | 5.0
CC(C)(C)c1nc(SCc2nc(-c3cccc(-n4cccc4)c3)no2)n[nH]1 | -80.8*
Nc1nc(-c2ccc(Cl)s2)cs1 | 121.9
Cc1nonc1C(=O)N1CCC(N2CCCC(C(=O)N3CCOCC3)C2)CC1 (configuration not stated) | 4.4
O=C(CSc1nc(-c2ccc(F)cc2)cs1)Nc1nncs1 | 16.5
Cc1cccc(NC(=O)Cn2ncc3c(N4CCN(c5ccccn5)CC4)ncnc32)c1 | 87.5
CCS(=O)(=O)N1CCN(c2nnc(-c3cccs3)c(-c3cccs3)n2)CC1 | 173.9
COc1cc(NC(=O)Nc2ccc(OC(F)(F)F)cc2)cc(C(F)(F)F)c1 | -95.9*
COC(=O)c1cc2n(n1)CCN(S(=O)(=O)c1c(C)nn(C)c1Cl)C2 | 72.8
COc1ccc(CNC(=O)Cn2ncc3c(N4CCN(c5ccccc5)CC4)ncnc32)cc1 | -102.2*
S=C(NCc1ccccc1)Nc1ccc(Br)cc1 | 66.4
COc1ccc(S(=O)(=O)N2CCc3nc(-c4ccc(C)cc4)sc3C2)cc1 | -44.5
Clc1ccc(-c2nc(N3CCOCC3)ncc2-c2ncc[nH]2)cc1 | -60.3
O=C(c1ccn[nH]1)N1CC[C@H]2CN(Cc3ccc(Cl)cc3)S(=O)(=O)[C@@H]2CC1 | -73.2*
Cc1nc(N)ncc1C(=O)N(C)CCN(C)C1CCCC1 | -6.9
CC(=O)c1cccc(NC(=O)Nc2nc(SCc3ccc(F)cc3)ns2)c1 | -107.2*
Cc1cc(CNC(=O)c2cc(-c3ccncc3)c3cnccc3n2)on1 | 4.6
c1ccc(C2CCCN(c3ncnc4c3CCNC4)CC2)cc1 (configuration not stated) | -79.0*
CC1CCCCN1S(=O)(=O)c1ccc2c(c1)CCC(=O)N2CC(=O)NC1CCCCC1 (configuration not stated) | 0.4
CCS(=O)(=O)N1CCO[C@H]2[C@@H](OCc3cccnc3)CC[C@H]21 | 6.3

Screens as filed in PubChem BioAssay.
